In PubChem BioAssay (NCI):
This is part of a sample that, as a whole, favours compounds with a hit. Of some 79,000 tested, about 15% had one in any assay. A number with no mark means an inactive call. Calls of active or inactive are those of the source. Cut-off read from the data, not from the text of the source: active = growth inhibition above about 70%; inactive = the rest.

Assays:
[1] = NCI Yeast Anticancer Drug Screen. Data for the rad50 strain (AID 155);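 note: 0% = growth of vehicle-only cultures of the same strain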; conditions: S. cerevisiae rad50 strain growth inhibition, active compounds read high
How it was run: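 Compounds were tested on a yeast strain with an engineered DNA damage repair alteration; the reported value is growth inhibition normalised to vehicle treatment.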

[2] = NCI Yeast Anticancer Drug Screen. Data for the mec2-1 strain (AID 157); conditions: S. cerevisiae mec2-1 strain, active compounds read high
How it was run: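 Strain: mec2-1 (DNA repair/cell cycle alteration). Compound exposure, then growth measured; inhibition expressed relative to vehicle.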

[3] = NCI Yeast Anticancer Drug Screen. Data for the sgs1 mgt1 strain (AID 161);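 note: 0% = growth of cultures given vehicle only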; conditions: S. cerevisiae sgs1 mgt1 strain, active compounds read high
How it was run: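 Read-out: growth inhibition vs vehicle controls. Cells: mutant yeast strain deficient in DNA damage repair.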

[4] = NCI Yeast Anticancer Drug Screen. Data for the cln2 rad14 strain (AID 165);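 note: 0% = growth equal to vehicle treated cultures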; conditions: S. cerevisiae cln2 rad14 strain, active compounds read high
How it was run: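 Compounds are applied to the cln2 rad14 yeast strain, and growth is then compared with that of vehicle-treated cultures to give inhibition.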

[5] = NCI Yeast Anticancer Drug Screen. Data for the bub3 strain (AID 167); conditions: S. cerevisiae bub3 mutant strain, active compounds read high
How it was run: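 Growth of a checkpoint-deficient yeast mutant is measured after compound exposure. Values represent inhibition relative to vehicle.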

[6] = NCI Yeast Anticancer Drug Screen. Data for the mlh1 rad18 strain (AID 175); conditions: S. cerevisiae mlh1 rad18 strain growth inhibition, active compounds read high
How it was run: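 Read-out is yeast growth inhibition, calculated against vehicle-only controls. The compound was applied to a strain engineered with DNA damage repair alterations.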

[7] = at 5.0 µM (retest, dose inferred, filed as 0.5)
[8] = at 50.0 µM (retest, dose inferred, filed as 5.0)

Structure (SMILES)	growth inhibition [1, 7]	growth inhibition [1, 8]	growth inhibition ([1]; at 50.0 µM)	growth inhibition [2, 7]	growth inhibition [2, 8]	growth inhibition ([2]; at 50.0 µM)	growth inhibition [3, 7]	growth inhibition [3, 8]	growth inhibition ([3]; at 50.0 µM)	growth inhibition [4, 7]	growth inhibition [4, 8]	growth inhibition ([4]; at 50.0 µM)	growth inhibition [5, 7]	growth inhibition [5, 8]	growth inhibition ([5]; at 50.0 µM)	growth inhibition [6, 7]	growth inhibition [6, 8]	growth inhibition ([6]; at 50.0 µM)
O=C1c2ccccc2C(=O)N1c1ccccc1	-2%	-20%	31.4%	-3%	-1%	-5.9%	1%	5%	20%	3%	7%	42.2%	36%	15%	2.3%	-1%	2%	16.4%
Cc1ccc(/C=C2\CCCc3ccccc3C2=O)cc1	0%	7%	51.3%	7%	23%	7.9%	8%	33%	55.8%	-11%	-11%	11.3%	59%	81% (active)	72.3% (active)	7%	23%	55.1%
COc1ccc([N+](=O)[O-])cc1[I+]c1cc([N+](=O)[O-])ccc1OC	19%	95% (active)	93.2% (active)	58%	89% (active)	76.3% (active)	49%	95% (active)	92.2% (active)	16%	86% (active)	94.2% (active)	9%	85% (active)	90.8% (active)	57%	98% (active)	95.7% (active)
N/N=C(\N)c1ccc2ccc3cccnc3c2n1	1%	73% (active)	74% (active)	2%	73% (active)	42.3%	-2%	77% (active)	56.8%	-7%	62%	45.9%	-3%	59%	41.5%	13%	79% (active)	52.8%
Cc1c2c(c(O)c3c(O)cccc13)C(=O)C1(O)C(=O)C(C(N)=O)C(O)C(N(C)C)C1C2 (configuration not stated)	27%	99% (active)	65.7%	82% (active)	100% (active)	99.2% (active)	-90%	100% (active)	58%	66%	99% (active)	98.7% (active)	61%	99% (active)	98.6% (active)	70% (active)	99% (active)	99.1% (active)
O=c1cccccc1O	14%	97% (active)	90.4% (active)	4%	100% (active)	91.7% (active)	8%	99% (active)	93.3% (active)	16%	62%	85.7% (active)	26%	97% (active)	91.5% (active)	13%	98% (active)	81.1% (active)
CCCCCN(CCCCC)CC(O)c1cc2ccccc2c2ccccc12 (configuration not stated)	-1%	98% (active)	99.3% (active)	11%	99% (active)	99.4% (active)	18%	100% (active)	99.4% (active)	-12%	98% (active)	99.2% (active)	-1%	99% (active)	99.3% (active)	27%	99% (active)	99.2% (active)
O=C1C(=O)N(c2cc(Cl)ccc2Cl)C(=O)C(=O)C1c1nc2ccccc2o1	4%	4%	53.2%	15%	15%	37.9%	22%	22%	36.8%	10%	10%	81.2% (active)	2%	2%	57.1%	12%	12%	31.9%
N#Cc1cc2cccn2c2c1cnn2-c1ccccc1	-6%	-5%	19%	8%	4%	-6.8%	-1%	-11%	-1.5%	3%	7%	9.65%	6%	5%	-46.9%	-10%	12%	-2.95%
CC(CCNCCC#N)CC(C)(C)C (configuration not stated)	6%	66%	76.9% (active)	-4%	32%	47.8%	9%	43%	86.2% (active)	7%	33%	48.5%	7%	47%	63%	12%	66%	68.8%
Cc1[nH]nc(-c2ccon2)c1N=O	12%	61%	68.7%	-28%	66%	28.8%	16%	80% (active)	-1.75%	22%	48%	4.65%	56%	90% (active)	78.7% (active)	64%	93% (active)	58.4%
CC(=O)N(C1=C(Cl)C(=O)c2ccccc2C1=O)c1ccc(Cl)cc1	98% (active)	99% (active)	97.8% (active)	99% (active)	99% (active)	95.3% (active)	100% (active)	99% (active)	99.2% (active)	95% (active)	99% (active)	78% (active)	97% (active)	99% (active)	79.8% (active)	99% (active)	99% (active)	96.7% (active)
CCOP(=O)(C=C=C1CCC2[C@@H]3CCc4cc(OC)ccc4C3CC[C@]12C)OCC (some centres not stated)	5%	97% (active)	97.7% (active)	-1%	99% (active)	98.3% (active)	3%	98% (active)	98% (active)	1%	98% (active)	97.8% (active)	13%	98% (active)	98% (active)	-7%	98% (active)	98% (active)
CCCCCCCCC(C)c1ccccc1O (configuration not stated)	-150%	96% (active)	99.7% (active)	-53%	98% (active)	99.7% (active)	-68%	96% (active)	99.4% (active)	-62%	97% (active)	99.4% (active)	-56%	96% (active)	99.5% (active)	-151%	97% (active)	99.4% (active)
CCc1cccc(C(C)(C)C)c1NC(=S)N/C=C(\c1ccccc1)S(=O)Cc1ccccc1 (configuration not stated)	2%	77% (active)	68.4%	7%	70% (active)	46.2%	10%	56%	68.2%	-15%	45%	33.5%	-23%	25%	73.4% (active)	14%	62%	69.8%
CCCCCCC(=O)OCc1ccc(-c2ccccc2)cc1	97% (active)	99% (active)	99% (active)	98% (active)	100% (active)	99.4% (active)	95% (active)	100% (active)	99.3% (active)	26%	94% (active)	99% (active)	70% (active)	99% (active)	99.2% (active)	99% (active)	99% (active)	99.2% (active)
CC(C)(C)C(=O)/C=C/c1ccc2ccccc2n1	-135%	-119%	44.4%	-48%	-51%	51.1%	-62%	-35%	34.5%	-66%	-75%	8.6%	-67%	-73%	34.1%	-126%	-120%	77.8% (active)
Cc1occc1C(=S)Nc1ccc(Cl)c(C(=O)OC(C)C2CC2)c1 (configuration not stated)	9%	59%	58.1%	16%	48%	39.9%	-1%	46%	78.8% (active)	-5%	51%	81.5% (active)	6%	56%	77.1% (active)	12%	76% (active)	63.5%
NC(=Nc1cc2ccccc2c2ccccc12)/N=C(/N)Nc1cc2ccccc2c2ccccc12	99% (active)	97% (active)	60.6%	100% (active)	99% (active)	56.2%	99% (active)	98% (active)	51.1%	99% (active)	98% (active)	50.8%	99% (active)	98% (active)	60%	99% (active)	98% (active)	51.7%
